PubChem BioAssay (Tox21)
Records with an inconclusive call do not appear. Unmarked numbers belong to inactive results. Calls follow the shape of the dose curve; as a rule, active = well fitted inhibition curve with a large enough effect in the repeat runs; inconclusive = weak or mixed curves, or effect the other way; inactive = no such curve, though single readings can be large or run the other way.

Experiment: qHTS assay to identify small molecule antagonists of the retinoic acid receptor (RAR) signaling pathway (AID 1159552; also: nearly all actives have a fitted effect of over 50% in size)
Settings: C3RL4 RARE luciferase reporter, retinol-stimulated, 6 h; series mostly up to 92.4 µM; activity, negative = inhibition: at the top concentration
Description: National Center for Advancing Translational Sciences [NCATS]
NIH Chemical Genomics Center [NCGC]
U.S. Environmental Protection Agency [EPA]
National Institutes of Environmental Health Sciences [NIEHS]
National Toxicology Program [NTP]
U.S. Food and Drug Administration [FDA]
All-trans Retinoic acid (atRA) is the potent natural metabolite of retinol and plays an important role in normal embryonic development and maintenance of cellular phenotype in adult animals. atRA is the activating ligand for the retinoic acid receptors (RARs) which form heterodimers with retinoid X receptors (RXRs) on the retinoic acid response element (RARE). Through activation of the RAR/RXRs nuclear receptors, atRA regulates the transcription of a large number of protein-coding genes and regulatory RNAs. Intracellular levels of atRA are controlled by the retinol signaling pathway (RSP) that regulates the biosynthesis and catabolism of atRA to maintain physiological levels. Chemicals that interfere with the RSP can cause abnormal intracellular levels of atRA and therefore are potential developmental toxicants. To assess compounds for the potential adverse effect on embryonic development through interfering with retinol signaling, a cell-based RARE luciferase reporter gene assay was used. C3RL4 cell line (OARSA/CFSAN/FDA, Laurel, MD) was used to screen Tox21 10K compound library for identifying inhibitors of the RSP.
Tox21 Assay Protocol Summary:
C3RL4 cells were seeded at 1,000/well in 4 uL of assay medium into white solid 1,536-well tissue culture plates (Greiner Bio-One North America Inc. Monroe, NC) using a Multidrop Combi (Thermo Scientific, Waltham, MA) dispenser. After incubation at 37 C and 5% CO2 for an overnight, 23 nL of compounds dissolved in DMSO, positive control or DMSO only were transferred by a Pintool station (Kalypsys, San Diego, CA). One ul of 1 uM (final concentration) of Retinol was added right after the compound addition by using a Flying Reagent Dispenser (FRD) (Aurora Discovery, San Diego, CA). After 6 hr incubation at 37 C and 5% CO2, 5 uL of Amplite Luciferase reagent (AAT Bioquest Inc. Sunnyvale, CA) was added to each assay plate using an FRD. Luminescence was quantified on a ViewLux plate reader (PerkinElmer, Waltham, MA) after 30 min incubation at room temperature.
% is scaled to controls: 0 for no effect and ±100 for the full control effect.

Which “activity, negative = inhibition” value does the source give for `C=CCCCCCCCCC(=O)OCCCC` here?
Its value is -2.36%.

With `CCO` as the molecule, how does the “activity, negative = inhibition” value read?
Its value is -1.32%.

With `Cc1ccccc1C(N)=O` as the molecule, how does the “activity, negative = inhibition” value read?
The value was 17.7%.

For `NCC1(Cc2noc(=O)[nH]2)CCCCC1`, which “activity, negative = inhibition” value is on record?
The value was 12.2%.

Which “activity, negative = inhibition” value does the source give for `[O-][n+]1cccc(/C(Cl)=N/OC[C@@H](O)CN2CCCCC2)c1` here?
Its value is 2.5% [at 42.5 µM].

For `C=CC/C=C/C`, which “activity, negative = inhibition” value is on record?
The value was 28.3%.

With `CC(CO)(CO)CO` as the molecule, how does the “activity, negative = inhibition” value read?
The value was 5.94%.

Which “activity, negative = inhibition” value does the source give for `CO/N=C(/C(=O)N[C@@H]1C(=O)N2C(C(=O)[O-])=C(C[n+]3ccn4ncccc43)CS[C@H]12)c1nsc(N)n1` here?
The value was 8.42% [at 42.5 µM].

With `CCC(C)C(C)=O` (stereo not given) as the molecule, how does the “activity, negative = inhibition” value read?
The value was 11.5%.

With `CCOC(CN1CCN(CC(C)C(=O)c2ccccc2)CC1)c1ccccc1` (stereo not given) as the molecule, how does the activity, negative = inhibition read?
The activity, negative = inhibition was 1.21% [at 19 µM].

Which “activity, negative = inhibition” value does the source give for `Cc1c(NC(=O)c2cccnc2)c(=O)n(-c2ccccc2)n1C` here?
The value was 4.77% [at 42.5 µM].

For `CC1(C)CC(OC(=O)CCCCCCCCC(=O)OC2CC(C)(C)NC(C)(C)C2)CC(C)(C)N1`, which activity, negative = inhibition is on record?
Its activity, negative = inhibition is 10.8% [at 19 µM].

Which “activity, negative = inhibition” value does the source give for `CCC(=O)Oc1ccc2c(c1)CC[C@@H]1[C@@H]2CC[C@@]2(C)[C@H]1C[C@@H](OC(=O)CC)[C@@H]2OC(=O)CC` here?
The value was -2.71% [at 42.5 µM].

Which “activity, negative = inhibition” value does the source give for `CC(Oc1cc(Cl)ccc1Cl)C(=O)O` (stereo not given) here?
The value was 4.29%.

Which “activity, negative = inhibition” value does the source give for `CCCCC1CCC(O)CC1` (stereo not given) here?
The value was -3%.

With `O=C(Cn1ccnc1[N+](=O)[O-])NCc1ccccc1` as the molecule, how does the “activity, negative = inhibition” value read?
The value was -3.4% [at 42.5 µM].

For `NCc1ccc(S(N)(=O)=O)cc1`, which “activity, negative = inhibition” value is on record?
Its value is 12.5% [at 42.5 µM].

Which activity, negative = inhibition does the source give for `N[C@@H](Cc1ccc(O)cc1)C(=O)O` here?
The activity, negative = inhibition was 7.5% [at 8.39 µM].

Which “activity, negative = inhibition” value does the source give for `O=NN(CCCl)C(=O)NC1CCCCC1` here?
Its value is 6.98% [at 42.5 µM].

With `CCCC(=O)Nc1ccc(OCC(O)CNC(C)C)c(C(C)=O)c1` (stereo not given) as the molecule, how does the “activity, negative = inhibition” value read?
Its value is 2.12% [at 42.5 µM].

With `CC(C)CCOC(=O)c1ccccc1` as the molecule, how does the “activity, negative = inhibition” value read?
Its value is -1.68%.

For `CO[C@@]1(NC(=O)Cc2cccs2)C(=O)N2C(C(=O)O)=C(COC(N)=O)CS[C@@H]21`, which “activity, negative = inhibition” value is on record?
The value was -1.69% [at 42.5 µM].

For `CC(C)(CO)C(O)C(=O)NCCCO` (stereo not given), which “activity, negative = inhibition” value is on record?
Its value is 0.616%.

With `CCOC(=O)CC1(C)OCC(C)O1` (stereo not given) as the molecule, how does the “activity, negative = inhibition” value read?
The value was 5.13%.

For `CC(C)COC(=O)c1ccccc1`, which “activity, negative = inhibition” value is on record?
The value was 16.3%.

For `CC(=O)OCC(=O)Nc1cc(C#N)cc(NC(=O)COC(C)=O)c1Cl`, which “activity, negative = inhibition” value is on record?
Its value is 5.02% [at 42.5 µM].

With `CCCSSCCC` as the molecule, how does the “activity, negative = inhibition” value read?
The value was 10.2%.

For `CCC(C)OC(C)CC` (stereo not given), which “activity, negative = inhibition” value is on record?
The value was -6.19%.

Which “activity, negative = inhibition” value does the source give for `OCC1(CO)COCOC1` here?
Its value is 1.42%.

With `COC(=O)c1cc(Cl)cc(Cl)c1` as the molecule, how does the “activity, negative = inhibition” value read?
The value was 2.79%.

With `CC/C=C\CCOC(=O)c1ccccc1O` as the molecule, how does the “activity, negative = inhibition” value read?
The value was 36.8%.

Which “activity, negative = inhibition” value does the source give for `CCN(CC)CCN` here?
The value was 24.9% [at 42.5 µM].

For `OCC(O)CN1CCN(c2ccccc2)CC1` (stereo not given), which “activity, negative = inhibition” value is on record?
The value was 8.38% [at 42.5 µM].

For `CC(=O)C1C(=O)C=C(C)OC1=O` (stereo not given), which “activity, negative = inhibition” value is on record?
The value was 10.4%.

With `COc1cc2c(cc1OC)C(=O)C(CC1CCN(Cc3ccccc3)CC1)C2` (stereo not given) as the molecule, how does the “activity, negative = inhibition” value read?
The value was 51.4% [at 42.5 µM].

With `COc1cc2c(cc1OC)CN(C(=O)[C@H](C)N[C@@H](CCc1ccccc1)C(=O)O)[C@H](C(=O)O)C2` as the molecule, how does the “activity, negative = inhibition” value read?
The value was -0.739% [at 42.5 µM].

Which “activity, negative = inhibition” value does the source give for `CCOc1cccc(N)c1` here?
Its value is -7.66%.

Which “activity, negative = inhibition” value does the source give for `CNCCS(=O)(=O)O` here?
Its value is -4.83%.

With `COc1nc(N)nc2nc[nH]c12` as the molecule, how does the “activity, negative = inhibition” value read?
Its value is -2.98%.

With `COC(=O)CCCCC(CCSS/C(CCO)=C(\C)N(C=O)Cc1cnc(C)nc1N)SC(C)=O` (stereo not given) as the molecule, how does the “activity, negative = inhibition” value read?
Its value is -8.6% [at 42.5 µM].
